Results as given in PubChem BioAssay (NCI).
About 83,000 compounds went through this panel and 20% of them were active in at least one assay; those are over-represented in the sample as a whole.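 Results are percent growth after 48 hours of single-concentration exposure. 100 means growth as in untreated cells, lower positive values show inhibition; negative values down to -100 show cell death.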 Unmarked numbers belong to inactive results. The source made the active and inactive calls. The calls were made as follows: active = growth percent below 10; inactive = the rest.

Legend:
Test in all cases: NCI-60 one-dose screen, 48 h (100 = growth as untreated, 0 = no growth, -100 = all killed)
HCT-15 colon = conditions: 10 µM unless noted
HT29 colon = conditions: 10 µM unless noted
SNB-75 CNS = conditions: 10 µM unless noted
U251 CNS = conditions: 10 µM unless noted
PC-3 prostate = conditions: 10 µM unless noted
SK-MEL-5 melanoma = conditions: 10 µM unless noted
UACC-62 melanoma = conditions: 10 µM unless noted
LOX IMVI melanoma = conditions: 10 µM
SK-MEL-28 melanoma = conditions: 10 µM unless noted

Structure (SMILES)	growth (HCT-15 colon)	growth (HT29 colon)	growth (SNB-75 CNS)	growth (U251 CNS)	growth (PC-3 prostate)	growth (SK-MEL-5 melanoma)	growth (UACC-62 melanoma)	growth (LOX IMVI melanoma)	growth (SK-MEL-28 melanoma)
Cc1cccc(NC(=O)[C@]23CCC(C)(C)CC2C2=CCC4[C@@]5(C)C[C@@H](O)[C@H](O)[C@@](C)(CO)C5CC[C@@]4(C)[C@]2(C)CC3)c1 (stereo not given in full)	-5.5% (active)	-56.1% (active)	43.7%	27.8%	13.3%	-90.7% (active)	20.3%	-75.2% (active)	32.5%
COc1ccc(/C=N/NC(=O)Cn2nc(Cc3ccc(OC)cc3)c3onc(C)c3c2=O)cc1	70.2%	38.1%	26.9%	54.6%	23.2%	91.6%	48.5%	10.6%	29.8%
CCCCCCCCc1ccc(C(=O)Nc2ccc(C)cc2C(=O)O)cc1C	94%	108%	92.4%	88.1%	84.2%	94.3%	91.3%	101%	109%
CCCCCCCCc1ccc(C(=O)Nc2cccc(P(=O)(O)O)c2)cc1	100%	114%	99.9%	108%	92.9%	97.7%	91.8%	103%	107%
CN(C)c1nc(NCCNS(=O)(=O)c2ccc(C3=Nc4c(N)nc(N)nc4NC(c4ccc(Cl)cc4)C3)cc2)nc(Nc2ccc(F)cc2)n1 (stereo not given)	32%	-41.4% (active)	53.2%	27.5%	31.3%	-48.7% (active)	25.6%	-56.4% (active)	38.9%
CCN(CC)c1ccnc(CNCCSC(c2ccccc2)(c2ccccc2)c2ccc(OC)cc2)c1	-58.2% (active)	-63.1% (active)	3.35% (active)	-80.3% (active)	-36% (active)	-99.9% (active)	-39.3% (active)	-99.2% (active)	-48.5% (active)
O=C(COc1ccc(NC(=O)Nc2ccc(Cl)cc2)cc1)N/N=C/c1ccccc1	-80.3% (active)	-87.4% (active)	-37.4% (active)	-86.2% (active)	-72.9% (active)	-94% (active)	-87.5% (active)	-97.5% (active)	-84.9% (active)
CCCCCCCCc1ccc(S(=O)(=O)Nc2ccc(CC)cc2C(=O)O)cc1	85.7%	124%	106%	92.9%	89.7%	80.3%	81.3%	99.9%	104%
CC(C)Sc1nc(NCCc2c[nH]c3ccccc23)c(C#N)c(-c2ccc(F)cc2)n1	5.84% (active)	-6.22% (active)	73%	20.7%	15%	24.1%	58.8%	-17.3% (active)	71.1%
COc1ccc(N2N=C(c3ccc4c(c3)OCO4)CC2c2cccc(NC(=O)CCCNS(=O)(=O)c3ccc(F)cc3)c2)cc1 (stereo not given)	57.8%	61.3%	50.6%	59.2%	42.5%	48%	66.4%	66.4%	75.4%
CCCCSc1nc(NCCc2c[nH]c3ccccc23)c(C#N)c(-c2ccccc2)n1	16.8%	1.16% (active)	70.7%	8.25% (active)	13.2%	17.2%	72%	-34% (active)	81.1%
COc1ccc2c(c1)C(=N/N=C(\C)c1ccc(OC)c(S(N)(=O)=O)c1)C(=O)N2	98.2%	96.3%	66.3%	74.4%	83.3%	91.5%	77.5%	95%	94.1%
COC(OC)C1=C(C)OC(N)=C(C#N)C12C(=O)Nc1ccccc12 (stereo not given)	94.6%	102%	103%	99.4%	92.8%	92.4%	81.1%	28.4%	85%
COc1ccc(-c2nc3ccc(C(=O)NN4C(=O)c5ccc([N+](=O)[O-])cc5C4=O)cc3[nH]2)cc1	95.9%	87.1%	83.3%	97%	90.5%	83.1%	80.2%	87.1%	95.6%
CN(C)c1ccnc(CNCCSC2(c3ccc(C(F)(F)F)cc3)c3ccccc3C=Cc3ccccc32)c1	-90.6% (active)	-61.7% (active)	-6.52% (active)	-77% (active)	-3.49% (active)	-97.1% (active)	2.63% (active)	-92% (active)	-67.4% (active)
COc1ccc(C(SCCNCc2cc(N(C)C)ccn2)(c2ccccc2)c2ccccc2)cc1	-19.5% (active)	-60.2% (active)	-0.256% (active)	-33.9% (active)	2.15% (active)	-100% (active)	-3.86% (active)	-98.9% (active)	-65.3% (active)
Cc1cc(=O)oc2cc(OCCCOc3ccc(/C=C/C(=O)Nc4ccccc4N)cc3)ccc12	38%	37.4%	36.2%	32.2%	32%	-91.2% (active)	21%	-76.5% (active)	32%
CN(C)c1ccnc(NCCCSC(c2ccccc2)(c2ccccc2)c2ccccc2)c1	10.7%	-51.8% (active)	63.1%	6.61% (active)	7.71% (active)	-98.4% (active)	28.6%	47.9%	-77.3% (active)
Cc1ccc(-c2nc(C#N)c(S(=O)(=O)N3CCN(S(=O)(=O)c4ccc(Cl)cc4)CC3)o2)cc1	103%	117%	86.3%	62.1%	101%	94.4%	83.5%	0.237% (active)	98.7%
COc1ccc(N2N=C(c3ccc4c(c3)OCO4)CC2c2cccc(NC(=O)CCNS(=O)(=O)c3ccc(Cl)cc3)c2)cc1 (stereo not given)	33%	17.1%	49.4%	29.5%	16.5%	24.2%	39.5%	23.3%	28.2%
CCCCCCCCOc1cccc(S(=O)(=O)Nc2ccc(C)cc2C(=O)O)c1	92.4%	110%	94.9%	91.5%	88.2%	89.1%	85.4%	101%	106%
COc1cc2c(c(OC)c1OC)C(=O)CC(c1cccc(NC(=O)c3cc(NC(=O)[C@H](C)N)ccc3Cl)c1)O2 (stereo not given in full)	24.5%	59.5%	76.1%	20.9%	22%	24.9%	34%		63%
O=C(NNc1ccccc1)n1c(=O)c2ccccc2c(=O)n1-c1ccccc1	91.4%	98.8%	80.3%	94.1%	92.6%	101%	91.2%		104%
CCN(CC)c1ccnc(CNCCSC(c2ccccc2)(c2ccccc2)c2ccc(C)cc2)c1	-92.4% (active)	-80.5% (active)	-51.2% (active)	-93% (active)	-76.6% (active)	-99.6% (active)	-96.2% (active)	-99.6% (active)	-97.5% (active)
NS(=O)(=O)c1ccc(-n2cc(-c3cccc(NC(=O)c4cc(C(F)(F)F)cc(C(F)(F)F)c4)c3)nn2)cc1	85.7%	46.6%	37.5%	11.7%	52%	90.5%	73.8%		81.5%
Clc1cccc(-c2ccc(OCCCN3CCN(c4ccncc4)CC3)cc2)c1	-69.8% (active)	-57.5% (active)	42.8%	-73.6% (active)	-8.32% (active)	-98% (active)	-74.3% (active)		-68.5% (active)
